# Measured values as given in PubChem BioAssay (Tox21).
# Results filed as inconclusive are left out. A call without a number means that no potency is given here. A number with no mark means an inactive call. Calls of active or inactive are those of the source. Unless noted, calls come from the whole dose curve; as a rule, active = well fitted curve in the direction sought with a large enough effect in the repeat runs; inconclusive = weak or mixed curves; inactive = no such curve, though single readings can be large; an effect the other way counts as inactive or inconclusive.
# Assays:
# [1] = qHTS assay to identify small molecule agonists of the NFkB signaling pathway - cell viability counter screen (AID 1159515; calls by dose curve; note: series mostly up to about 61 µM; nearly all actives have a fitted effect of over 55% in size)
# Method in brief: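 NFkB-bla ME-180 cells, 2,000/well, were plated overnight at 37 C, 5% CO2, then exposed to compounds in DMSO for 5 hr. After the bla FRET read, CellTiter-Glo was added to the same wells; luminescence was read after 30 min at room temperature.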
# [2] = qHTS assay to identify small molecule agonists of the endoplasmic reticulum stress response signaling pathway (AID 1159516; active = well fitted activation curve with a large enough effect in the signal ratio in the repeat runs, not every such curve was filed as active; the % refers to the signal ratio)
# Method in brief: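 CellSensor ESRE-bla HeLa cells, carrying a beta-lactamase reporter driven by the ER stress response element, were plated overnight and exposed to compounds for 5 hr at 37 C. Reporter activity was read as FRET substrate fluorescence after 2 hr at room temperature.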
# [3] = qHTS assay to identify small molecule agonists of the endoplasmic reticulum stress response signaling pathway - cell viability counter screen (AID 1159517; calls by dose curve; note: series mostly up to about 61 µM; nearly all actives have a fitted effect of over 50% in size)
# Method in brief: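 Luminescence readout: CellTiter-Glo, 30 min RT, same wells as the ESRE-bla reporter read. HeLa ESRE-bla, 1,500 cells/well, o/n 37 C; cpd 5 hr 37 C/5% CO2.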
# [4] = qHTS assay to identify small molecule antagonists of the retinoid-related orphan receptor gamma (ROR-gamma) signaling pathway - cell viability counter screen (AID 1159520); note: nearly all actives have a fitted effect of over 50% in size
# Method in brief: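 Tet-on ROR gamma CHO cells (1,000/well) were plated 4 hr, given compounds in DMSO for 2 hr at 37 C, then induced with 1 uM final doxycycline for 16 hr. Viability was read as ATP by CellTiter-Glo luminescence after 30 min.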
# [5] = molecular target: Nuclear receptor ROR-gamma (Homo sapiens) (UniProt P51449); assay: qHTS assay to identify small molecule antagonists of the retinoid-related orphan receptor gamma (ROR-gamma) signaling pathway (AID 1159521;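 note: CHO cells with doxycycline inducible ROR-gamma driving an RORE luciferase reporter; top concentration of the series differs between compounds; nearly all actives have a fitted effect of over 50% in size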)
# Method in brief: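 Screening format: cell-based luciferase reporter in CHO cells with doxycycline-inducible RORγ. Compound pre-exposure lasts 2 h, doxycycline is 1 uM final, induction runs 16 h at 37 C, and ONE-Glo luminescence is read.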
# [6] = qHTS assay to identify small molecule agonists of the AP-1 signaling pathway - cell viability counter screen (AID 1159525; calls by dose curve; note: nearly all actives have a fitted effect of over 55% in size)
# Method in brief: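 ME-180 AP-1-bla, 2500 cells/well, Opti-MEM + 0.5% dialyzed FBS; overnight 37 °C; cpd 15-pt titration, 5 h 37 °C; CellTiter-Glo 30 min RT; luminescence read; normalised to TOAB and DMSO controls.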
# [7] = qHTS assay to identify small molecule agonists of the AP-1 signaling pathway (AID 1159526; calls by dose curve)
# [8] = molecular target: Retinoic acid receptor RXR-alpha (Homo sapiens) (UniProt P19793); assay: qHTS assay to identify small molecule agonists of the RXR signaling pathway (AID 1159527; calls by dose curve; note: nearly all actives have a fitted effect of over 35% in size)
# Chain of Retinoic acid receptor RXR-alpha (Homo sapiens) (P19793 whole entry, looked up): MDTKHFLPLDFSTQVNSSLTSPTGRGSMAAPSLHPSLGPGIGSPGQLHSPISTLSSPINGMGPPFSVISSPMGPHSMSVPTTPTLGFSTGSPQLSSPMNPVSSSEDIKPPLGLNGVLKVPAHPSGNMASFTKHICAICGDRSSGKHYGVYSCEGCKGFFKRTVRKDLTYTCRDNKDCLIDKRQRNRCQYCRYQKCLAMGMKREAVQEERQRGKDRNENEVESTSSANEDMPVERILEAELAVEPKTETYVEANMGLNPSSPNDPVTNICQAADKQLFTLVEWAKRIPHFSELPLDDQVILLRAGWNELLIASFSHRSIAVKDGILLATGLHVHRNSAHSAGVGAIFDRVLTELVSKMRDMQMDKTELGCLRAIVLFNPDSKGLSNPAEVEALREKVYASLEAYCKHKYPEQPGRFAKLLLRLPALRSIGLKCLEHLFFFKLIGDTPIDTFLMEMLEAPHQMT
# Method in brief: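 Fluorescence ratio readout (460 vs 530 nm) from GeneBLAzer RXR-alpha HEK 293T cells after 16 hr compound treatment; cells seeded 5 hr beforehand in low-serum, charcoal-stripped medium.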
# [9] = qHTS assay to identify small molecule agonists of the RXR signaling pathway - cell viability counter screen (AID 1159529);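 note: HEK 293T cells carrying an RXR-alpha UAS beta-lactamase reporter; series mostly up to about 77 µM; nearly all actives have a fitted effect of over 50% in size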
# Method in brief: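 Viability read-out for the RXR-alpha agonist qHTS: luminescent CellTiter-Glo signal after 30 min at RT. HEK 293T bla reporter cells, 2% charcoal-stripped FBS, 16 hr compound incubation; tetraoctyl ammonium bromide as cytotoxic control.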
# [10] = qHTS assay to identify small molecule antagonists of the retinoic acid receptor (RAR) signaling pathway (AID 1159552; note: nearly all actives have a fitted effect of over 50% in size)
# Method in brief: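 Using a RARE-driven luciferase construct in C3RL4 cells, retinol at 1 uM final provided the agonist stimulus while compounds were co-applied. After 6 hours at 37 C, luminescence was recorded to flag inhibitors of retinol signaling.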
# [11] = qHTS assay to identify small molecule agonists of the retinoic acid receptor (RAR) signaling pathway (AID 1159553)
# Method in brief: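 C3RL4 cells carrying a RARE luciferase reporter were plated overnight at 37 C, then exposed to compounds in DMSO for 6 hr at 37 C and 5% CO2. Luminescence was read 30 min after luciferase reagent addition at room temperature.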
# [12] = qHTS assay to identify small molecule antagonists of the estrogen related receptor (ERR) signaling pathway from Tox21 library - cell viability counter screen (AID 1224834); note: nearly all actives have a fitted effect of over 30% in size
# Method in brief: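 ERR reporter cells were plated 6 h before compound addition, then exposed to test compounds in DMSO for 17.5 h at 37 C. Viability was read as CellTiter-Fluor fluorescence after a 30-minute incubation at 37 C.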
# [13] = molecular target: Luciferin 4-monooxygenase (Photinus pyralis) (UniProt P08659); assay: qHTS assay to identify small molecule inhibitors of firefly luciferase (AID 1224835); note: nearly all actives have a fitted effect of over 25% in size; note: potency is the fitted concentration of half-maximal effect
# Chain of Luciferin 4-monooxygenase (Photinus pyralis) (P08659 whole entry, looked up): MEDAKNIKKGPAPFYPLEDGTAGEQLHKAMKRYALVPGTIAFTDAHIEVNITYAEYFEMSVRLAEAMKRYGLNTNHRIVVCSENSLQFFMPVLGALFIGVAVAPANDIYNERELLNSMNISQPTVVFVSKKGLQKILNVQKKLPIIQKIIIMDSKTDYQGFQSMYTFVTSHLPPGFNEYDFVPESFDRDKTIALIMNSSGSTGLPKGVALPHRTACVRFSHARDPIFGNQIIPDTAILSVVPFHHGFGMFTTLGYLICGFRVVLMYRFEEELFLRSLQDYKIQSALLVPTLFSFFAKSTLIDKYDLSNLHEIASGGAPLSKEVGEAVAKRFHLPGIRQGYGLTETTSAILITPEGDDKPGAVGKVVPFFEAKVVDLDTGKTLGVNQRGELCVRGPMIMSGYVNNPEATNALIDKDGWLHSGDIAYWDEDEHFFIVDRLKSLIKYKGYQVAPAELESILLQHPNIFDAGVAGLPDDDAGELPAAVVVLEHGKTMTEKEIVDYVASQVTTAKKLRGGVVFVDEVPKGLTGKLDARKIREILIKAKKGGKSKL
# Method in brief: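 Quantitative HTS format; KM concentrations of both substrates. Purified P. pyralis FLuc activity quantified from luminescence images.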
# [14] = qHTS assay to identify small molecule agonists of the constitutive androstane receptor (CAR) signaling pathway - cell viability counter screen (AID 1224836); note: series mostly up to about 92 µM; nearly all actives have a fitted effect of over 45% in size
# Method in brief: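 Multiplexed viability check: HepG2-CYP2B6-hCAR cells, 15-point compound dosing, 0.75 uM PK11195 final, 23 h at 37 C, CellTiter-Fluor fluorescence.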
# [15] = qHTS assay to identify small molecule antagonists of the constitutive androstane receptor (CAR) signaling pathway - cell viability counter screen (AID 1224837); note: series mostly up to about 92 µM; nearly all actives have a fitted effect of over 45% in size
# Method in brief: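 HepG2 cells stably expressing hCAR and a CYP2B6-2.2kb reporter were plated and pre-incubated 4 hr at 37 C/5% CO2, then given compounds at 15 concentrations plus 50 nM CITCO (final). After 23 hr, viability was read by CellTiter-Fluor fluorescence.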
# [16] = qHTS assay to identify small molecule antagonists of the estrogen related receptor signaling pathway with the pleiotropic PPARgamma coactivator (PGC) from Tox21 10K library - cell viability counter screen (AID 1224840; active = well fitted cell-killing curve with a large enough effect in the repeat runs, not every such curve was filed as active; note: nearly all actives have a fitted effect of over 40% in size)
# Method in brief: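 PGC/ERR cells were seeded at 2,000 cells/well and left 6 hours at 37 C/5% CO2 before pin-tool addition of compounds in DMSO. After 17.5 hours at 37 C, CellTiter-Fluor was added and fluorescence read 30 minutes later.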
# [17] = qHTS assay to identify small molecule antagonists of the vitamin D receptor (VDR) signaling pathway - cell viability counter screen (AID 743225); note: nearly all actives have a fitted effect of over 50% in size
# Method in brief: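 In this counter screen, VDR-bla HEK 293T cells receive test compound plus 3 nM final calcitriol for 16 h at 37C. Room-temperature steps of 2 h with the beta-lactamase substrate, then 30 min with CellTiter-Glo, precede the luminescence read.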
# [18] = molecular target: Nuclear receptor subfamily 1 group I member 3 (Homo sapiens) (UniProt Q14994); assay: qHTS assay to identify small molecule antagonists of the constitutive androstane receptor (CAR) signaling pathway (AID 1224838); note: nearly all actives have a fitted effect of over 40% in size
# Chain of Nuclear receptor subfamily 1 group I member 3 (Homo sapiens) (Q14994 whole entry, looked up): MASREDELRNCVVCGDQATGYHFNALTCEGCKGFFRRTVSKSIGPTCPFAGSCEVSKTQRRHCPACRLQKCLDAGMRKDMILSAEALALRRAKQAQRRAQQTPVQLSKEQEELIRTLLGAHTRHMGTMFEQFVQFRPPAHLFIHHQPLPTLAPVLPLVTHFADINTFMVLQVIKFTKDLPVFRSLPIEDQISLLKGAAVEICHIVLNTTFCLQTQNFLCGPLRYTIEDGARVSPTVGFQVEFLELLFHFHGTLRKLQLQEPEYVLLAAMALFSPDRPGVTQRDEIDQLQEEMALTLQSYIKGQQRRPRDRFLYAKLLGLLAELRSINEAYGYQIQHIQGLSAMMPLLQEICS
# Method in brief: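 HepG2 cells stably co-transfected with hCAR and a CYP2B6-2.2kb luciferase reporter were seeded 4 h before compound addition at 15 concentrations. Cells were stimulated with 50 nM CITCO (final) for 24 h at 37 C; luciferase luminescence was then read.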
# [19] = molecular target: Nuclear receptor subfamily 1 group I member 3 (Homo sapiens) (UniProt Q14994); assay: qHTS assay to identify small molecule agonists of the constitutive androstane receptor (CAR) signaling pathway (AID 1224839);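 note: HepG2 cells stably carrying human CAR and a CYP2B6 luciferase reporter; series mostly up to about 92 µM; nearly all actives have a fitted effect of over 15% in size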
# Method in brief: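 Using human hepatoma HepG2 cells engineered with hCAR and a CYP2B6-2.2kb reporter, 15-concentration compound series were incubated 24 h alongside PK11195 at 0.75 uM final, with luminescence quantified afterwards.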
# [20] = qHTS assay to identify small molecule antagonists of the retinoid acid receptor (RAR) signaling pathway - cell viability counter screen (AID 1159551); note: nearly all actives have a fitted effect of over 35% in size
# Method in brief: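 C3RL4 cells were seeded overnight at 37 C, then treated with compounds plus 1 uM (final) retinol for 6 h at 37 C. Viability was read as ATP by CellTiter-Glo luminescence after 30 min at room temperature.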
Structure (SMILES),outcome [1],Potency [2],outcome [3],outcome [4],outcome [5],outcome [6],Potency [7],Potency [8],Potency [9],outcome [10],Potency [11],outcome [12],Potency [13],outcome [14],outcome [15],outcome [16],outcome [17],outcome [18],Potency [19],outcome [20]
CC(=O)SCC(CC(=O)c1ccc(C)cc1)C(=O)O (stereo not drawn),inactive,inactive,inactive,inactive,inactive,inactive,inactive,inactive,inactive,inactive,inactive,inactive,27.5 µM (active),inactive,inactive,inactive,–,–,–,–
O=C1CCCc2c(O)cccc21,inactive,inactive,inactive,inactive,inactive,inactive,inactive,inactive,inactive,inactive,inactive,inactive,inactive,inactive,inactive,inactive,inactive,inactive,inactive,–
CCC(C)(C)C,inactive,inactive,inactive,inactive,inactive,inactive,inactive,inactive,inactive,inactive,inactive,inactive,inactive,inactive,inactive,inactive,inactive,–,–,–
Cc1ccc(N)nc1,inactive,inactive,inactive,inactive,inactive,inactive,inactive,inactive,inactive,inactive,inactive,inactive,inactive,inactive,inactive,inactive,inactive,–,–,inactive
COC(C)(C)CC(C)=O,inactive,inactive,inactive,inactive,inactive,inactive,inactive,inactive,inactive,inactive,inactive,inactive,inactive,inactive,inactive,inactive,inactive,–,inactive,–
CN1CCN(C(=O)C2CCCCC2)CC1,inactive,inactive,inactive,inactive,inactive,inactive,inactive,inactive,inactive,inactive,inactive,inactive,inactive,inactive,inactive,inactive,inactive,–,inactive,–
NS(=O)(=O)c1cc2c(cc1C(F)(F)F)NCNS2(=O)=O,inactive,inactive,inactive,inactive,inactive,inactive,inactive,inactive,inactive,inactive,inactive,inactive,inactive,inactive,inactive,inactive,–,–,–,–
CCCCOCCCC,inactive,inactive,inactive,inactive,inactive,inactive,inactive,–,inactive,inactive,inactive,inactive,inactive,inactive,inactive,inactive,inactive,–,inactive,–
N[C@H]1C(O)O[C@H](CO)[C@@H](O)[C@@H]1O (stereo partly drawn),inactive,inactive,inactive,inactive,–,inactive,inactive,inactive,inactive,inactive,inactive,inactive,inactive,inactive,inactive,inactive,inactive,inactive,inactive,inactive
CCC(C)SSC(C)CC (stereo not drawn),inactive,inactive,inactive,inactive,inactive,inactive,inactive,inactive,inactive,inactive,inactive,inactive,inactive,inactive,inactive,inactive,–,–,–,–
CCCCCC(=O)CC,inactive,inactive,inactive,inactive,inactive,inactive,inactive,inactive,inactive,–,–,inactive,inactive,inactive,inactive,inactive,inactive,inactive,inactive,inactive
CCCCCCCCC1CO1 (stereo not drawn),inactive,inactive,inactive,inactive,–,inactive,inactive,inactive,inactive,inactive,inactive,inactive,inactive,inactive,inactive,inactive,inactive,inactive,–,inactive
CC(CC(=O)Cl)CC(C)(C)C (stereo not drawn),inactive,inactive,inactive,inactive,–,inactive,inactive,inactive,inactive,inactive,inactive,inactive,inactive,inactive,inactive,inactive,inactive,–,–,–
CCc1ccc(CC)cc1,inactive,inactive,inactive,inactive,–,inactive,inactive,inactive,inactive,inactive,inactive,inactive,inactive,inactive,inactive,inactive,inactive,–,–,inactive
CC[N+](C)(CC)CC,inactive,inactive,inactive,inactive,–,inactive,inactive,inactive,inactive,inactive,inactive,inactive,inactive,inactive,inactive,inactive,inactive,–,inactive,inactive
Cc1cc(N)no1,inactive,inactive,inactive,inactive,–,inactive,inactive,inactive,inactive,inactive,inactive,inactive,inactive,inactive,inactive,inactive,–,inactive,–,inactive
